Results reported in ChEMBL document CHEMBL1961873, “Compounds: GSK PKIS; Assays: Nanosyn kinase panel” (2012).

Experiments:
[1] = molecular target: Death-associated protein kinase 1 (Homo sapiens) (UniProt P53355); conditions: at 1 µM;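 further: each value is a mean inhibition figure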
[2] = molecular target: T1, Serine/threonine-protein kinase DCLK2 (Homo sapiens) (UniProt Q8N568); conditions: at 0.1 µM
T1 sequence (whole entry): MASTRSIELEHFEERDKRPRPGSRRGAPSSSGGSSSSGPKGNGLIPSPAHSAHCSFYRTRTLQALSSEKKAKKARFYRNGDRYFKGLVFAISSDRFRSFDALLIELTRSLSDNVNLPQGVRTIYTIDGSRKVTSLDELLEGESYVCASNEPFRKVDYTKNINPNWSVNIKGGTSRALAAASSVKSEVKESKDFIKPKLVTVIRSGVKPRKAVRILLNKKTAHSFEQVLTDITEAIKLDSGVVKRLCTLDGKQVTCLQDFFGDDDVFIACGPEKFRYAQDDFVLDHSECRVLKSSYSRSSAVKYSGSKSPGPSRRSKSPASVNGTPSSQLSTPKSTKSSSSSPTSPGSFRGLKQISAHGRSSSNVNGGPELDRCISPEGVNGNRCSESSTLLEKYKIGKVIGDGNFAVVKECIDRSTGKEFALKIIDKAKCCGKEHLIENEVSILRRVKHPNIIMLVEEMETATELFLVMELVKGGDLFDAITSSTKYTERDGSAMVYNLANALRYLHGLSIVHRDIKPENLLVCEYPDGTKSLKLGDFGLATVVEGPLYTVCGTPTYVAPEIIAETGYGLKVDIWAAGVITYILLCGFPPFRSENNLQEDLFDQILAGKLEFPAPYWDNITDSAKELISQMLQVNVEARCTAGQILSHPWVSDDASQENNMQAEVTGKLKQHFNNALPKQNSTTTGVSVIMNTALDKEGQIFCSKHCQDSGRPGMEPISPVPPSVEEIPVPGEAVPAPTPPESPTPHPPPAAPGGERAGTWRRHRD

[3] = molecular target: T1, Serine/threonine-protein kinase DCLK2 (Homo sapiens); conditions: at 1 µM
[4] = molecular target: MAP kinase-activated protein kinase 2 (Homo sapiens) (UniProt P49137); conditions: at 0.1 µM
Chain of MAP kinase-activated protein kinase 2 (Homo sapiens) (P49137 whole entry, looked up): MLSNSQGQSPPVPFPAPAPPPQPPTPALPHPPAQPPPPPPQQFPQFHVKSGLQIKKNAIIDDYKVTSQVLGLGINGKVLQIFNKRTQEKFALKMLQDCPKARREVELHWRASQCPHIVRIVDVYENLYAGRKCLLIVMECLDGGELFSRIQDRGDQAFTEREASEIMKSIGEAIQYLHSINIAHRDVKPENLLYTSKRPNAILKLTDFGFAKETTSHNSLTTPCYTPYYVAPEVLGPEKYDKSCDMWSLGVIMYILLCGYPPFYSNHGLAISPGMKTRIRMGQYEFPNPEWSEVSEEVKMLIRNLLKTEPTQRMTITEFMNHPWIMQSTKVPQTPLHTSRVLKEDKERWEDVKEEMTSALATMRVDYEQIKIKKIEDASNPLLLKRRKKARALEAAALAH

[5] = molecular target: MAP kinase-activated protein kinase 2 (Homo sapiens) (UniProt P49137); conditions: at 1 µM
[6] = molecular target: MAP kinase-activated protein kinase 3 (Homo sapiens) (UniProt Q16644); conditions: at 0.1 µM
Chain of MAP kinase-activated protein kinase 3 (Homo sapiens) (Q16644 whole entry, looked up): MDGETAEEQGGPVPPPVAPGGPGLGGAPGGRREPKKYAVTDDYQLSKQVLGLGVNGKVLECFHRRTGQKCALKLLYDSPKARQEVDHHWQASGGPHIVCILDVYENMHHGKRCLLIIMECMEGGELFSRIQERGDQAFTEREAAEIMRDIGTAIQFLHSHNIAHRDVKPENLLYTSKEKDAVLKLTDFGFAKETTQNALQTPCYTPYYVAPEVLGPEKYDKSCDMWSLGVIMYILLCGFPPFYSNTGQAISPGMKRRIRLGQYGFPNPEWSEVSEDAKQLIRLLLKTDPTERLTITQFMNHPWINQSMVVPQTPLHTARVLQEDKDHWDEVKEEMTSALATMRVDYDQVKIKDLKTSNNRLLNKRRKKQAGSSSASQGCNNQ

[7] = molecular target: MAP kinase-activated protein kinase 3 (Homo sapiens) (UniProt Q16644); conditions: at 1 µM
[8] = molecular target: Serine/threonine-protein kinase MARK1 (Homo sapiens) (UniProt Q9P0L2); conditions: at 0.1 µM
Chain of Serine/threonine-protein kinase MARK1 (Homo sapiens) (Q9P0L2 whole entry, looked up): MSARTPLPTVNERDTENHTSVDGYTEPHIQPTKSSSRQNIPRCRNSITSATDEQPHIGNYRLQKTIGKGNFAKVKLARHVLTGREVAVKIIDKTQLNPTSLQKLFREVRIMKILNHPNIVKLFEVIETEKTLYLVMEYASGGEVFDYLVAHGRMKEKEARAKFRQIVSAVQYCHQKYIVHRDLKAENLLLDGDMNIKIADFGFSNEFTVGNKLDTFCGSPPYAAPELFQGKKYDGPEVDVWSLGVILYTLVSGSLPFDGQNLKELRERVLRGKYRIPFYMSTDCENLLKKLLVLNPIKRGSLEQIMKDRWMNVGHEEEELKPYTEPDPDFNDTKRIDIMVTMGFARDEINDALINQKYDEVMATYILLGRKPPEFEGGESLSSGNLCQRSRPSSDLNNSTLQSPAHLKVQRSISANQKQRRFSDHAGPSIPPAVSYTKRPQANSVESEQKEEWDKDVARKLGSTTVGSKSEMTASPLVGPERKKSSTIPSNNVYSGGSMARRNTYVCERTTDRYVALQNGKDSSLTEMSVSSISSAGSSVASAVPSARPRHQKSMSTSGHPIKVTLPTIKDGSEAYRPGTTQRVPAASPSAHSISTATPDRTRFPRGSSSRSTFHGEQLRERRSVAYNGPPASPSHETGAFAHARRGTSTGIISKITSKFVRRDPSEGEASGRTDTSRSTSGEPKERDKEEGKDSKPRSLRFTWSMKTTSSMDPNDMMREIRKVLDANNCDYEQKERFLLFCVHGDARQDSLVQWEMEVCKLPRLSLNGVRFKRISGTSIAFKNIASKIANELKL

[9] = molecular target: Serine/threonine-protein kinase MARK1 (Homo sapiens) (UniProt Q9P0L2); conditions: at 1 µM
[10] = molecular target: MAP/microtubule affinity-regulating kinase 3 (Homo sapiens) (UniProt P27448); conditions: at 0.1 µM
Chain of MAP/microtubule affinity-regulating kinase 3 (Homo sapiens) (P27448 whole entry, looked up): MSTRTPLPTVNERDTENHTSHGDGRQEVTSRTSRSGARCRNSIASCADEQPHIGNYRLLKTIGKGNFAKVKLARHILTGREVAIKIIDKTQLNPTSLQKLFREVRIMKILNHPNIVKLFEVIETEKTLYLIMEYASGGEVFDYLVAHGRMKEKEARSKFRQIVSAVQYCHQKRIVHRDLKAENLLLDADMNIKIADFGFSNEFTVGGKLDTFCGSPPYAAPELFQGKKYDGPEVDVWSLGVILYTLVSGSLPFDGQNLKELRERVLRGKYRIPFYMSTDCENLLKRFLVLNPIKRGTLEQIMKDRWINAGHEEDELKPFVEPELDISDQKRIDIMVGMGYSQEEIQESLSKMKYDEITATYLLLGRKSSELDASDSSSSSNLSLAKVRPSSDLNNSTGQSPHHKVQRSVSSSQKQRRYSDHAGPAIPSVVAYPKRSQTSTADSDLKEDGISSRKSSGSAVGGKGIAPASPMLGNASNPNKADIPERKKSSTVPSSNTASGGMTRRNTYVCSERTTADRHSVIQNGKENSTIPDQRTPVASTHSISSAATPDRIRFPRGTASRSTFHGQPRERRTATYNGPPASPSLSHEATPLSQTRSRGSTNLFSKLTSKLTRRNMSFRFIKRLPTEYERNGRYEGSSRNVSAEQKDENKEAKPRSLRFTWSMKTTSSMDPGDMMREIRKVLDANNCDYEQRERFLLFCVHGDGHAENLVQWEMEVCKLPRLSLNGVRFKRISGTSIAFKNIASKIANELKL

[11] = molecular target: MAP/microtubule affinity-regulating kinase 3 (Homo sapiens) (UniProt P27448); conditions: at 1 µM
[12] = molecular target: T2, MAP/microtubule affinity-regulating kinase 4 (Homo sapiens) (UniProt Q96L34); conditions: at 0.1 µM
T2 sequence (whole entry): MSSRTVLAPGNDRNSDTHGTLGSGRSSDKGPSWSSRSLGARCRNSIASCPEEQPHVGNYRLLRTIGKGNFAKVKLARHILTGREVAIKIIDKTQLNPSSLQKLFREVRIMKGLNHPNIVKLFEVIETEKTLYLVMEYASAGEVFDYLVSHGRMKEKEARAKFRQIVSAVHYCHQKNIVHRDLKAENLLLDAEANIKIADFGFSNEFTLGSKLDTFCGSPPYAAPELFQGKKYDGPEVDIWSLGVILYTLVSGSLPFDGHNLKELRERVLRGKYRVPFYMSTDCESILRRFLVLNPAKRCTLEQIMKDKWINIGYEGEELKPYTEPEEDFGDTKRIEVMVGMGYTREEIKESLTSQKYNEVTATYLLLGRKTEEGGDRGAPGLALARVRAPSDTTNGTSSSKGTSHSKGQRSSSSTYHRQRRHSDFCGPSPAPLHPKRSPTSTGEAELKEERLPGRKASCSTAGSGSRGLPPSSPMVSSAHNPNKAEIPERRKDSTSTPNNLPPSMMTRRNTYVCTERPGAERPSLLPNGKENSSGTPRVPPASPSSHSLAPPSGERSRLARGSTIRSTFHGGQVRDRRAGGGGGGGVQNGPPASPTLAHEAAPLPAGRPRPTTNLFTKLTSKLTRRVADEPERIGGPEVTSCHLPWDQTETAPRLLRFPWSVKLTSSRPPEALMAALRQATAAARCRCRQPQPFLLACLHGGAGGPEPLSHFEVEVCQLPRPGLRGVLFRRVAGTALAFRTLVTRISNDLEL

[13] = molecular target: T2, MAP/microtubule affinity-regulating kinase 4 (Homo sapiens); conditions: at 1 µM
[14] = molecular target: Maternal embryonic leucine zipper kinase (Homo sapiens) (UniProt Q14680); conditions: at 0.1 µM
Chain of Maternal embryonic leucine zipper kinase (Homo sapiens) (Q14680 whole entry, looked up): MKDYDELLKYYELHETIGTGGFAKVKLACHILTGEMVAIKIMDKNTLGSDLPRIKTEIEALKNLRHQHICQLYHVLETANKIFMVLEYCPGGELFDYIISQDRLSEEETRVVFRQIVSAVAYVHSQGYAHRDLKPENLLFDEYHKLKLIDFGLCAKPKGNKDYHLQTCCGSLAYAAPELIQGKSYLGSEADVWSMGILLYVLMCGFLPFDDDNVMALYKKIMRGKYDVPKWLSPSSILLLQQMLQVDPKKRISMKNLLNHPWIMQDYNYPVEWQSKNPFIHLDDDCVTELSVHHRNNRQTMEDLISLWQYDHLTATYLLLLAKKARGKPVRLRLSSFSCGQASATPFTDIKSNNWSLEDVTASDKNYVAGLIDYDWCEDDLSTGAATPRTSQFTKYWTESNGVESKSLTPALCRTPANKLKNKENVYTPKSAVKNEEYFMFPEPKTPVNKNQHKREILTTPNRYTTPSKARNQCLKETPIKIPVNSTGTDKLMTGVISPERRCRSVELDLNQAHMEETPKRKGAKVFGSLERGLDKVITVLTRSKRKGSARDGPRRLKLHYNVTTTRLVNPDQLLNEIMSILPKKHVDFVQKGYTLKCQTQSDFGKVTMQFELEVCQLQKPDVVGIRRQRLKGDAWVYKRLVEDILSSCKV

[15] = molecular target: Maternal embryonic leucine zipper kinase (Homo sapiens) (UniProt Q14680); conditions: at 1 µM
[16] = molecular target: MAP kinase-interacting serine/threonine-protein kinase 1 (Homo sapiens) (UniProt Q9BUB5); conditions: at 0.1 µM
Chain of MAP kinase-interacting serine/threonine-protein kinase 1 (Homo sapiens) (Q9BUB5 whole entry, looked up): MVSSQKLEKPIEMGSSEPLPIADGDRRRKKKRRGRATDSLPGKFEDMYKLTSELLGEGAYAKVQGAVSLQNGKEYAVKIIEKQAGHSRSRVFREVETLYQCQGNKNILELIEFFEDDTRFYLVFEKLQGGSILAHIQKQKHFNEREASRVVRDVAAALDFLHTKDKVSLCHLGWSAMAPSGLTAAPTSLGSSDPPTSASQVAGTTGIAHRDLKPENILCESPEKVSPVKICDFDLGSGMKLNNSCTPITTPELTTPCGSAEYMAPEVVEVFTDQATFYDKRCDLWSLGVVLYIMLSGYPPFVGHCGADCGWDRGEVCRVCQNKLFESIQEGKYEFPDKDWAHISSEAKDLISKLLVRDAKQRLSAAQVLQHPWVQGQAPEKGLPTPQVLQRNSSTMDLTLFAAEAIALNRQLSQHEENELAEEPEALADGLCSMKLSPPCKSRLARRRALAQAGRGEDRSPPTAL

[17] = molecular target: MAP kinase-interacting serine/threonine-protein kinase 1 (Homo sapiens) (UniProt Q9BUB5); conditions: at 1 µM
[18] = molecular target: MAP kinase-interacting serine/threonine-protein kinase 2 (Homo sapiens) (UniProt Q9HBH9); conditions: at 0.1 µM
Chain of MAP kinase-interacting serine/threonine-protein kinase 2 (Homo sapiens) (Q9HBH9 whole entry, looked up): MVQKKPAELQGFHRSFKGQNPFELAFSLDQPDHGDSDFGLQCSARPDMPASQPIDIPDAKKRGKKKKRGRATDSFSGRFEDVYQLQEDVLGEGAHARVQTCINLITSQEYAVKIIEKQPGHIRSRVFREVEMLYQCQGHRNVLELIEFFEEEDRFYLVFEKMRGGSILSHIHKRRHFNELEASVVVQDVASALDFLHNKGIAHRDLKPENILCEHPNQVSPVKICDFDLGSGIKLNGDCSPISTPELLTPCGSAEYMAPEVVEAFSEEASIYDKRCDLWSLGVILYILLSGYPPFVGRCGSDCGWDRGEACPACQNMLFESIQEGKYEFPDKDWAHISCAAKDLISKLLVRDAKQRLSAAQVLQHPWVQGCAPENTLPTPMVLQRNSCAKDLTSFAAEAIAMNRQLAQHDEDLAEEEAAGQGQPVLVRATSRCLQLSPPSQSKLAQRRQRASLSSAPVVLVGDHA

[19] = molecular target: MAP kinase-interacting serine/threonine-protein kinase 2 (Homo sapiens) (UniProt Q9HBH9); conditions: at 1 µM
[20] = molecular target: Serine/threonine-protein kinase MARK2 (Homo sapiens) (UniProt Q7KZI7); conditions: at 0.1 µM;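 further: mean percent inhibition of PAR-1Balpha kinase activity, reported from the GSK PKIS screen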
Chain of Serine/threonine-protein kinase MARK2 (Homo sapiens) (Q7KZI7 whole entry): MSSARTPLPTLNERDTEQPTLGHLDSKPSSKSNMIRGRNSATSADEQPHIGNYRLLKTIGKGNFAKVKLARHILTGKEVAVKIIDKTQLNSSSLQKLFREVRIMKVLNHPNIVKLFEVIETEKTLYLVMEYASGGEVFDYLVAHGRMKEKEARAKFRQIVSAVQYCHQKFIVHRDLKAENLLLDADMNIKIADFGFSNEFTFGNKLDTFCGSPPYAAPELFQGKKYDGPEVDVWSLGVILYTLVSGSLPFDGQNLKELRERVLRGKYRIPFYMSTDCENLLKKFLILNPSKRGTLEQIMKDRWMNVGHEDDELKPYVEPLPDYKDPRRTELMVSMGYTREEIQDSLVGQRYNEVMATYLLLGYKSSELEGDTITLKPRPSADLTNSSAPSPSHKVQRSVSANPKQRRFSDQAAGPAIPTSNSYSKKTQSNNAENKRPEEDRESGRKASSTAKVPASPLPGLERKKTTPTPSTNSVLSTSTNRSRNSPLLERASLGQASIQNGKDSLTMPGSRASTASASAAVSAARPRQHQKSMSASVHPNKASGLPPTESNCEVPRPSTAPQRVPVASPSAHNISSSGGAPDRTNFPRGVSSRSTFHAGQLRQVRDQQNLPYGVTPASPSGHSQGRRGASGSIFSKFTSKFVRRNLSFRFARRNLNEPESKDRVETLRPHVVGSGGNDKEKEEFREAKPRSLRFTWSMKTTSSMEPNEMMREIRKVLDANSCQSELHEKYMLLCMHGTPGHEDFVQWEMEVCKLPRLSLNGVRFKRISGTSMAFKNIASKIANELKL

COc1ccc(-c2cc(-c3c[nH]nc3-c3ccccn3)ccn2)cc1
inhibition [1]: 6.22%
inhibition [2]: 2.08%
inhibition [3]: 0.82%
inhibition [4]: 2.82%
inhibition [5]: 2.73%
inhibition [6]: 6.42%
inhibition [7]: 14%
inhibition [8]: 5.2%
inhibition [9]: 7.25%
inhibition [10]: 5.15%
inhibition [11]: 5.51%
inhibition [12]: 2.2%
inhibition [13]: 2.28%
inhibition [14]: 3.77%
inhibition [15]: 8.05%
inhibition [16]: 3.19%
inhibition [17]: 7.19%
inhibition [18]: 2%
inhibition [19]: 6.65%
inhibition [20]: 2.97%

NS(=O)(=O)c1ccc(Nc2ncc(-c3ccccc3)o2)cc1
inhibition [1]: 4.56%
inhibition [2]: 1.31%
inhibition [3]: 1.65%
inhibition [4]: 1.62%
inhibition [5]: 1.99%
inhibition [6]: 2.89%
inhibition [7]: 2.39%
inhibition [8]: 3.62%
inhibition [9]: 12.9%
inhibition [10]: 4.38%
inhibition [11]: 12.2%
inhibition [12]: 2.7%
inhibition [13]: 10.9%
inhibition [14]: 1.52%
inhibition [15]: 0.94%
inhibition [16]: 4.26%
inhibition [17]: 21.3%
inhibition [18]: 3.92%
inhibition [19]: 18.9%
inhibition [20]: 2.35%

COc1ccc(-c2oc3ncnc(N)c3c2-c2ccc(NC(=O)Nc3cc(C(F)(F)F)ccc3F)cc2)cc1
inhibition [1]: 4.78%
inhibition [2]: 1.65%
inhibition [3]: 6.21%
inhibition [4]: 2.26%
inhibition [5]: 2.83%
inhibition [6]: 4.08%
inhibition [7]: 16.3%
inhibition [8]: 3.02%
inhibition [9]: 6.8%
inhibition [10]: 0.75%
inhibition [11]: 5.58%
inhibition [12]: 1.52%
inhibition [13]: 5.32%
inhibition [14]: 4.39%
inhibition [15]: -9.28%
inhibition [16]: 9.84%
inhibition [17]: 46.6%
inhibition [18]: 9.42%
inhibition [19]: 56.3%
inhibition [20]: 0.01%

COc1ccc(-c2cc3c(N)ncnc3o2)cc1
inhibition [1]: -3.05%
inhibition [2]: -1.82%
inhibition [3]: 0.37%
inhibition [4]: -1.21%
inhibition [5]: -0.76%
inhibition [6]: -1.27%
inhibition [7]: -1.91%
inhibition [8]: 0.03%
inhibition [9]: 2.81%
inhibition [10]: -1.55%
inhibition [11]: 4.01%
inhibition [12]: 0.16%
inhibition [13]: 1.62%
inhibition [14]: -3.33%
inhibition [15]: -1.79%
inhibition [16]: 0.35%
inhibition [17]: 2%
inhibition [18]: 0.74%
inhibition [19]: 4.21%
inhibition [20]: -0.22%

COC(=O)Nc1nc2ccc(S(=O)(=O)c3ccc(NC(=O)Nc4cc(C(F)(F)F)ccc4F)cc3)cc2[nH]1
inhibition [1]: 5.43%
inhibition [2]: -0.62%
inhibition [3]: -0.64%
inhibition [4]: 0.59%
inhibition [5]: 1.63%
inhibition [6]: 1.8%
inhibition [7]: 3.35%
inhibition [8]: 2.26%
inhibition [9]: 2.1%
inhibition [10]: 3.97%
inhibition [11]: 0.83%
inhibition [12]: 1.2%
inhibition [13]: 1.06%
inhibition [14]: 1.64%
inhibition [15]: 4.33%
inhibition [16]: 1.27%
inhibition [17]: 1.87%
inhibition [18]: 1%
inhibition [19]: 0.01%
inhibition [20]: -2.72%

COc1cccc(-n2ncc3c(N/N=C/c4ccc(F)cc4)ncnc32)c1
inhibition [1]: 5.45%
inhibition [2]: 1.07%
inhibition [3]: 0.2%
inhibition [4]: 1.96%
inhibition [5]: 2.72%
inhibition [6]: 3.14%
inhibition [7]: 3.2%
inhibition [8]: 3.33%
inhibition [9]: 5.14%
inhibition [10]: 4.91%
inhibition [11]: 6.87%
inhibition [12]: 1.23%
inhibition [13]: 2.4%
inhibition [14]: 2.6%
inhibition [15]: 5.51%
inhibition [16]: 4.58%
inhibition [17]: 17.5%
inhibition [18]: 4.13%
inhibition [19]: 13.3%
inhibition [20]: 1.91%

Cc1cccc2c1NC(=O)/C2=N\Nc1ccc(S(N)(=O)=O)cc1
inhibition [1]: 4.75%
inhibition [2]: 0.74%
inhibition [3]: 2.14%
inhibition [4]: 1.37%
inhibition [5]: 1.1%
inhibition [6]: 2.44%
inhibition [7]: 2.04%
inhibition [8]: 1.81%
inhibition [9]: 3.2%
inhibition [10]: 2.64%
inhibition [11]: 2.38%
inhibition [12]: 1.25%
inhibition [13]: 2.15%
inhibition [14]: 3.77%
inhibition [15]: 2.1%
inhibition [16]: 1.62%
inhibition [17]: 2.53%
inhibition [18]: 0.84%
inhibition [19]: 1.26%
inhibition [20]: 0.47%

COc1ccc2[nH]c3c4[nH]c5ccc(OC)cc5c4c4c(c3c2c1)C(=O)NC4=O
inhibition [1]: 24.8%
inhibition [2]: 1.24%
inhibition [3]: 2.81%
inhibition [4]: 2.61%
inhibition [5]: 5.29%
inhibition [6]: 5.01%
inhibition [7]: 6.04%
inhibition [8]: 7.99%
inhibition [9]: 38.8%
inhibition [10]: 3.92%
inhibition [11]: 33.5%
inhibition [12]: 3.93%
inhibition [13]: 15.9%
inhibition [14]: 22.3%
inhibition [15]: 77.6%
inhibition [16]: 6.39%
inhibition [17]: 11.5%
inhibition [18]: 8.34%
inhibition [19]: 18.1%
inhibition [20]: 1.57%

CCOc1ccc2c(-c3ccnc(Nc4cccc(C(F)(F)F)c4)n3)cnn2n1
inhibition [1]: 1.54%
inhibition [2]: 1.21%
inhibition [3]: 3.6%
inhibition [4]: 0.79%
inhibition [5]: -0.24%
inhibition [6]: 2.73%
inhibition [7]: 1.86%
inhibition [8]: 2.43%
inhibition [9]: 3.98%
inhibition [10]: 1.6%
inhibition [11]: 0.96%
inhibition [12]: 1.1%
inhibition [13]: 1.8%
inhibition [14]: 1.46%
inhibition [15]: 3.63%
inhibition [16]: 2.65%
inhibition [17]: 4.31%
inhibition [18]: -0.81%
inhibition [19]: 3.49%
inhibition [20]: 0.02%

COc1cc(/C=N/Nc2ncnc3[nH]ncc23)ccc1O
inhibition [1]: 4.2%
inhibition [2]: 1.49%
inhibition [3]: 1.35%
inhibition [4]: 2.01%
inhibition [5]: 2.3%
inhibition [6]: 2.87%
inhibition [7]: 4%
inhibition [8]: 7.13%
inhibition [9]: 35.7%
inhibition [10]: 7.13%
inhibition [11]: 30.6%
inhibition [12]: 1.99%
inhibition [13]: 15.4%
inhibition [14]: 15.3%
inhibition [15]: 75.5%
inhibition [16]: 4.69%
inhibition [17]: 22.6%
inhibition [18]: 3.33%
inhibition [19]: 25.7%
inhibition [20]: 4.08%

O=C(Nc1n[nH]c2cc(-c3ccc(F)cc3)ccc12)C1CC1
inhibition [1]: 9.97%
inhibition [2]: 1.56%
inhibition [3]: 0.81%
inhibition [4]: 4.23%
inhibition [5]: 4.01%
inhibition [6]: 9.47%
inhibition [7]: 8.99%
inhibition [8]: 3.81%
inhibition [9]: 5.7%
inhibition [10]: 2.03%
inhibition [11]: 4.76%
inhibition [12]: 2%
inhibition [13]: 3.26%
inhibition [14]: 4.84%
inhibition [15]: 8.01%
inhibition [16]: 4.85%
inhibition [17]: 25.8%
inhibition [18]: 1.37%
inhibition [19]: 7.23%
inhibition [20]: 1.15%

c1ccc(-c2nc3n(c2-c2ccc4c(c2)OCO4)CCC3)nc1
inhibition [1]: 1.91%
inhibition [2]: 0.33%
inhibition [3]: 2.8%
inhibition [4]: 1.38%
inhibition [5]: 1.27%
inhibition [6]: 3.55%
inhibition [7]: 3.33%
inhibition [8]: 1.87%
inhibition [9]: 4.07%
inhibition [10]: 2.01%
inhibition [11]: 4.15%
inhibition [12]: 1.03%
inhibition [13]: 2.7%
inhibition [14]: 2.58%
inhibition [15]: 4.77%
inhibition [16]: 1.71%
inhibition [17]: 3.75%
inhibition [18]: 0.98%
inhibition [19]: -0.19%
inhibition [20]: 2.71%

N#Cc1c(NC(=O)CN2CCOCC2)sc2c1CCCC2
inhibition [1]: 5.97%
inhibition [2]: 2.25%
inhibition [3]: 1.22%
inhibition [4]: 2.32%
inhibition [5]: 2%
inhibition [6]: 3.68%
inhibition [7]: 5.44%
inhibition [8]: 4.32%
inhibition [9]: 6.04%
inhibition [10]: 4.14%
inhibition [11]: 5.29%
inhibition [12]: 1.24%
inhibition [13]: 1.29%
inhibition [14]: 3.07%
inhibition [15]: 1.6%
inhibition [16]: 3.42%
inhibition [17]: 6.68%
inhibition [18]: 1.2%
inhibition [19]: 6.58%
inhibition [20]: 1.3%
